Screening data as filed in PubChem BioAssay.
This is a sample that favours compounds with a hit; in the whole collection about 11% have one here.
ALDH1A1 block = blocks purified human ALDH1A1 activity; P00352; Purified ALDH1A1, NADH fluorescence, propionaldehyde substrate; Potency, µM (highest dose often 75.3 µM), without a hit: at the top dose activity, negative = inhibition, hits mostly inhibitors; 220,000 tested, 7.3% active; AID 1030; active = well fitted inhibition curve with a large enough effect, not every such curve was filed as active; inconclusive = small, poorly fitted or top-dose-only effect, or another doubt; inactive = no such curve, though single readings can be large or run the other way;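 also: potency is read from the fitted curve at half-maximal effect; plate controls were no enzyme wells and a reference inhibitor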
HPGD inh = HPGD (human) dehydrogenase inhibition; purified HPGD, NADH fluorescence kinetic, PGE2 substrate; Potency, µM, for inactives: at the highest dose activity change, negative = inhibition, most hits filed as inhibitors; 150,000 tested, 4.3% active; AID 894; active = well fitted inhibition curve with a large enough effect, not every such curve was filed as active; inconclusive = small, poorly fitted or top-dose-only effect, or another doubt; inactive = no such curve, though single readings can be large or run the other way; also: potency is read from the fitted curve at half-maximal effect; % is scaled to controls: 0 for no effect and ±100 for the full control effect
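NADH formation kinetics: reaction with 30 uM PGE2 and 1 mM NAD+ (final), 20 nM enzyme, Tris-HCl pH 8 with Tween 20, after 15 min compound preincubation at room temperature. Fluorescence change, last versus first of five reads.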
PNC inhibitor = perinucleolar compartment assembly inhibition; 140,000 tested, 3.1% active; AID 2417; activity change (PNC), negative = inhibition, % at 10 µM; PC3M PTB-GFP, PNC prevalence imaging, 16 h; active compounds read low;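 active = readout at or below -70, meaning at least 70% loss of cells showing the perinucleolar compartment, a nuclear body marking cancer cells; inconclusive = readout between -30 and a set limit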;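 also: plate controls were DMSO wells for no effect and camptothecin positive control wells for full effect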
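PC3M cells stably expressing PTB-GFP, 750–1000 cells/well, treated 16 h at 37 °C with compound (23 nl of library stock), in duplicate. After paraformaldehyde fixation and Hoechst stain, imaged at 20x; PNC prevalence scored by image analysis.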
CBFb-RUNX1 inh = inhibitors of human CBF-beta and RUNX1 interaction. Q01196+Q13951. AlphaScreen CBFb-His/RUNX1-biotin binding, biochemical. Potency, µM (series often up to 59.8 µM), inactives show top-dose activity, negative = inhibition, most hits filed as inhibitors. 230,000 tested, under 10 active; also: % of control where 0% means no effect
Target sequence (Q01196 whole entry, looked up): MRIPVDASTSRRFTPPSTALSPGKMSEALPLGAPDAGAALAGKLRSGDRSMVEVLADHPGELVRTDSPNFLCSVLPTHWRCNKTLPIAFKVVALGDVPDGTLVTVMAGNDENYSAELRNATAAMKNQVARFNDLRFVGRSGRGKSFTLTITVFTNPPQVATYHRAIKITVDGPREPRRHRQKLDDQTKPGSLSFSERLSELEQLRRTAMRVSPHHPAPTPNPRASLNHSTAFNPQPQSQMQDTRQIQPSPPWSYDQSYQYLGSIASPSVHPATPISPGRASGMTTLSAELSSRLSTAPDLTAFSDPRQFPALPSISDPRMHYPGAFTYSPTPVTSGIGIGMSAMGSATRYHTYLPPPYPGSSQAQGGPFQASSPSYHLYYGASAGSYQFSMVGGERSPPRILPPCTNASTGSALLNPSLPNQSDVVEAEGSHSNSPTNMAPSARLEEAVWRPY
Target sequence (Q13951 whole entry, looked up): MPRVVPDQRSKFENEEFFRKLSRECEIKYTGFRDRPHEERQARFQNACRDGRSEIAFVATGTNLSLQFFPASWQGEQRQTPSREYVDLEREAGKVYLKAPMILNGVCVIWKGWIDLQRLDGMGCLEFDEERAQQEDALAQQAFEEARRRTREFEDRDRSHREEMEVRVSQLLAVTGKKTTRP
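Inhibition was taken as any reduction in AlphaScreen signal from the CBF-beta–RUNX1 pair (His and biotin tags, 30 nM each), measured after compound (15 min) and bead (90 min) incubations at room temperature.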
HttQ103 aggreg = reduces HttQ103-GFP aggregates in PC12 cells. PC12 HttQ103-GFP aggregates, Acumen cytometry, 40 h. Potency, µM (top dose mostly 46.1 µM), for inactives: at the highest dose activity change, negative = inhibition, usual class: inhibitors. 220,000 tested, 1.1% active. AID 1688; also: potency is read from the fitted curve at half-maximal effect; % is scaled to controls: 0 for no effect and ±100 for the full control effect; nearly all actives have a fitted effect of over 60% in size
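Compounds (qHTS titration) were added to PC12 cells expressing an ecdysone-driven HTT exon 1 Q103–GFP fusion after induction with 100 nM tebufenozide. Aggregate formation was measured as GFP objects in cell lysates.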
HTT ATP protect = protects HTT-Q103 PC12 cells, measured by ATP; 230,000 tested, 0.14% active; PC12 HTT-Q103 induced, cytoprotection, ATP luminescence, 40 h; Potency, µM (titrated, usually from 56.4 µM), without a hit: cytoprotection (ATP increase), actives largely listed as activators; also: potency is read from the fitted curve at half-maximal effect; % of control where 0% means no effect; nearly all actives have a fitted effect of over 45% in size
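ATP quantification (ATPlite) reports survival of PC12 cells in which tebufenozide, 100 nM final, switches on Htt exon 1 with 103 glutamines linked to GFP; compounds are titrated.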
* hit, by the source's call; ? = inconclusive; nt = no result given; ! = a repeat was not active; [ ] = another dose, or the depositor's remark. Unless noted, calls follow the shape of the dose curve; as a rule, active = well fitted curve in the direction sought with a large enough effect; inconclusive = small, poorly fitted or top-dose-only effect, or another doubt; inactive = no such curve, though single readings can be large; an effect the other way counts as inactive or inconclusive.

SMILES	ALDH1A1 block	HPGD inh	PNC inhibitor	CBFb-RUNX1 inh	HttQ103 aggreg	HTT ATP protect
CCOC(=O)C1(Cc2ccccc2Cl)CCN(S(=O)(=O)N(C)C)CC1	8.91µM*	nt	nt	10.6%	13.3%[9.22 µM]	22.8%[10 µM]
COc1ccc(CCNC(=S)NC(=O)c2ccccc2)cc1OC	?	25.1µM*	-100.5*	5.5%	11.7%	-19.9%
Cc1nc2nc(-c3ccccc3)cn2nc1C	?	?	14.8	0.0%	5.4%	-80.7%
C=CCNC(=S)Nc1cc(S(=O)(=O)N2CCOCC2)ccc1-n1cncn1	4.47µM*	-11.0%	35.3	0.2%	3.4%	16.2%[10 µM]
COCCN(C(=O)Cc1cccs1)C(C(=O)NC1CCCC1)c1ccc(OC)c(OC)c1 (configuration not stated)	-14.3%	nt	nt	11.2%	10.8%[9.22 µM]	-10.1%[10 µM]
CCCCC1CN2C(CCC(C)C2c2ccc(Br)cc2)C(=O)O1 (configuration not stated)	?	nt	nt	9.2%[13.1 µM]	nt	-0.9%[10 µM]
Cc1cc2cc3c(cc2nc1SCC(=O)N1c2ccccc2CC1C)OCO3 (configuration not stated)	-1.8%	-29.5%	-100.0*	8.0%	-20.6%	33.6%[10 µM]
Cc1sc2nc(C3CC3)nc(SCC(=O)NCc3ccco3)c2c1C	?	-17.2%	-17.3	-1.7%	6.8%	-18.1%[10 µM]
Cc1ccsc1/C=N/n1c(-c2ccncc2)n[nH]c1=S	-6.2%	28.2µM*	18.3	-1.6%	-16.1%	32.4%[0.074 µM]
CC(C)CNC(=O)CCc1nc(-c2ccccc2)no1	?	nt	nt	5.8%	5.6%[9.22 µM]	18.2%[10 µM]
CCCCC(=O)NC(=S)Nc1cccc(NC(=O)CC)c1	-0.6%	-12.9%	-2.2	-5.1%	4.9%	5.6%
O=C(Nc1nnc(-c2ccco2)s1)c1ccccc1	25.1µM*	-25.1%	33.6	-1.2%	-7.0%	-30.9%
O=C(CCCc1nc2ccccc2s1)NCc1ccccc1F	?	31.6µM*	3.4	-4.3%	6.3%	2.5%[10 µM]
Nc1ccccc1-c1n[nH]c(=S)s1	?	nt	nt	0.7%	14.5%	-55.1%
O=C(CCl)NC(=O)NC12CC3CC(CC(C3)C1)C2	7.94µM*	-9.0%	28.8	-8.7%	9.5%	-17.3%[10 µM]
CCOc1[nH]c(/N=C/c2ccco2)c(C#N)c1C#N	20µM*	?	23.1	-4.9%	13.8%	-4.6%[0.074 µM]
COCc1[nH][nH]c(=O)c1/C=N/N1CCOCC1	-12.1%	nt	nt	-5.1%	-12.4%	-23.6%
O=C(CCn1c(=S)[nH]c2ccccc2c1=O)N1CCN(c2ccccn2)CC1	nt	nt	nt	nt	nt	-11.0%[0.074 µM]
COc1ccc(-c2cc(C(F)F)n3ncc(C(=O)N4CCc5ccccc54)c3n2)cc1	1.0%	nt	nt	-2.7%	1.58µM*	-68.7%[10 µM]
O=c1c2cc(-c3ccccc3)sc2ncn1-n1cccc1	9.4%	-4.8%	-1.3	3.3%	22.0%	-1.4%
CCOC(=O)N1CCC(N2Cc3cccc(C(=O)NCc4ccccc4OC)c3C2=O)CC1	5.5%	-11.3%	-100.0*	-3.2%	-4.7%	-5.8%[10 µM]
N#Cc1c(-c2ccccc2)nc(SCC(=O)Nc2ccccc2)[nH]c1=O	-1.8%	-24.9%	30.6	0.5%	17.5%	-5.8%[10 µM]
Cc1cccn2cc(CNC(=O)C3CCCCC3)nc12	2.5%	?	-100.0*	0.4%	-12.0%	5.0%[10 µM]
O=C(NNc1cc(Br)c(O)c(Br)c1)c1ccccc1	17.8µM*	nt	nt	-3.6%	-16.0%	6.0%
CCCOc1ccc(C(=O)CCNc2cccc(Cl)c2)cc1	7.94µM*	nt	nt	12.5%	12.7%	-13.7%
SMILES	ALDH1A1 block	HPGD inh	PNC inhibitor	CBFb-RUNX1 inh	HttQ103 aggreg	HTT ATP protect
CC(=O)Nc1cccc(-c2nc3ccccc3s2)c1	-7.4%	nt	nt	5.8%	nt	nt
O=C(c1cc(O)c(O)c([N+](=O)[O-])c1)c1ccccc1F	12.6µM*	14.1µM*	nt	-12.0%	nt	0.6%[1.9 µM]
COC(=O)c1ccc(N2C(=O)CC(N(C)Cc3ccccc3)C2=O)cc1 (configuration not stated)	8.91µM*	-12.7%	7.3	1.7%	?	3.5%
O=C(Nc1ccc2c(c1)OCCO2)C1CCCN(S(=O)(=O)c2cccc3nsnc23)C1 (configuration not stated)	-13.2%	-18.1%	-113.4*	-4.0%	2.2%[9.22 µM]	-16.7%
COC(=O)c1ccc(C(NC(=O)OCc2ccccc2)/C(=C/[C@@H](C)C(=O)NCc2nc3ccccc3n2C)c2cccnc2)cc1 (some centres not stated)	2.5%	-15.1%	nt	4.3%	nt	-3.8%
Cc1cc(NC(=O)CN2CCOCC2)n(-c2ccccc2)n1	nt	nt	nt	16.5%	-13.2%[9.22 µM]	29.0%[10 µM]
Cc1nnc(-c2cnn(-c3ccccc3)c2N)n1Cc1ccncc1	-4.1%	-7.3%	17.8	-1.3%	-7.9%	19.5%
O=S(=O)(NC1CC1)c1ccc(S(=O)(=O)N2CCCC(c3nc(-c4cccnc4)no3)C2)cc1 (configuration not stated)	?	-12.5%	?	?	11.2µM*	-6.0%[10 µM]
c1ccc(-c2nnc3sc(Cc4cccs4)nn23)cc1	-35.0%	-25.4%	221.1	-3.7%	-1.7%	-13.7%[10 µM]
C=C/C(=C\C)C[C@@H](CC(=O)N[C@@H](CCC(=O)O)CC(=O)O)NC(=O)[C@@H]1CNCC[C@H]1NC(=O)C[C@@H](NC(=O)C[C@H](Cc1ccccc1)NC(=O)[C@@H]1CCCC[C@H]1N)C(C)C	8.4%	-4.9%	nt	-3.7%	nt	-33.2%
Cc1ccc(C)n1-c1sc2c(c1C#N)CCC(C)C2 (configuration not stated)	25.1µM*	-26.0%	-9.0	-3.3%	6.1%[9.22 µM]	-3.9%
O=C(OCCN1CCOCC1)C(c1ccccc1)c1ccccc1	25.1µM*	-9.8%	?	-4.8%	-0.1%	-15.4%[10 µM]
C1=CC2CC1CC2CN1CCN(c2ccccc2)CC1 (configuration not stated)	-8.1%	3.4%	-81.4*	-0.3%	-2.4%	6.0%
Cc1c(C(C)(C)C)c(C=S)n2ccccc12	22.4µM*	-14.0%	9.2	-2.6%	2.6%	-10.1%
NS(=O)(=O)c1ccc(CCNS(=O)(=O)c2ccccc2)cc1	8.91µM*	nt	nt	1.9%	-6.8%	-22.8%
CCc1c(C)sc2nc3c(C(=O)N4CCOCC4)cc(C(=O)c4cc(F)ccc4O)cn3c(=O)c12	?	nt	nt	-14.4%	-12.3%	6.6%
N#Cc1c(-c2ccccc2)nc(SCC(=O)N2c3ccccc3Sc3ccccc32)[nH]c1=O	nt	nt	nt	-1.1%	0.3%[9.22 µM]	14.7%[10 µM]
c1ccc(CSc2ncn(-c3ccccc3)n2)cc1	2.0%	17.8µM*	5.9	9.5%	-7.3%	-22.5%
CCOC(=O)c1nn(-c2ccccc2)c(-c2ccccc2)c1C(=O)c1ccccc1	?	-11.3%	65.3	-0.1%	-5.6%	-3.4%
